Experimental data taken from PubChem BioAssay AID602143 (Vanderbilt Specialized Chemistry Center, 2011).
A number with no mark means an inactive call. Rule as the data show it: active = remaining activity below about 50%; inactive = the rest.

biological target: Phospholipase D2 (Homo sapiens) (UniProt O14939); experiment: PLD2 inhibitors in cells, cell-based, HEK293, single concentration (AID 602143); details: HEK293 cellular PLD2 activity, percent of control; hits give low values;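 also: tested at 200 nM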
Sequence (O14939 whole entry, looked up): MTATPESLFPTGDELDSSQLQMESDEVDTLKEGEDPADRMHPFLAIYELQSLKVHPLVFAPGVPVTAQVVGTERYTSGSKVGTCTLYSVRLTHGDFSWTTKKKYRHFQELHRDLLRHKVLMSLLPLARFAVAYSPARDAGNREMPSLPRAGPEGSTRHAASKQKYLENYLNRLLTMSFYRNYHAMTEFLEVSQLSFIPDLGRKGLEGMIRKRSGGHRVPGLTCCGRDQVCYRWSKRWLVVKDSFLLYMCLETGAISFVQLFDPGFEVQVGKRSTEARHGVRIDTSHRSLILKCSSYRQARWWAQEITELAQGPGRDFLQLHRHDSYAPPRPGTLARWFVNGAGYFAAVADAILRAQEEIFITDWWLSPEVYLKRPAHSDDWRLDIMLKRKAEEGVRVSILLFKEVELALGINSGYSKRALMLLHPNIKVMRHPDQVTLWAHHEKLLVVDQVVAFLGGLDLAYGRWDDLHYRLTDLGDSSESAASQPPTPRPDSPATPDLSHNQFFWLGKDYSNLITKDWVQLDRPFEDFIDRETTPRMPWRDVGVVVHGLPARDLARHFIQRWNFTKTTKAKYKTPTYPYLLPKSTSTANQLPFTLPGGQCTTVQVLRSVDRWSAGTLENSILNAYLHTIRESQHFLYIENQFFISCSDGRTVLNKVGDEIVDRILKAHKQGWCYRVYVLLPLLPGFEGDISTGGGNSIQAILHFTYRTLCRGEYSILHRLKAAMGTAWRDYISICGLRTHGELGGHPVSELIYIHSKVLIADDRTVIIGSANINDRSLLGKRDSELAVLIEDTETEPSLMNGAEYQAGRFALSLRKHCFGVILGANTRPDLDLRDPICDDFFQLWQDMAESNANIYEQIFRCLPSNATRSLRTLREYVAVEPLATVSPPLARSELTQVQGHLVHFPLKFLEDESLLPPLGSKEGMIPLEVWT
Sequence (O14939 whole entry, looked up): as above

SMILES	remaining activity [%]
O=C(NCCN1CCC(n2c(=O)[nH]c3ccccc32)CC1)N1c2ccccc2Sc2ccccc21	111
O=c1[nH]c2ccccc2n1C1CCN(CCNS(=O)(=O)c2cccc3cccnc23)CC1	112
O=C(NCCN1CCC2(CC1)CNc1ccccc12)c1ccc2ccccc2c1	61.8
COc1cccc(N2CCN(CCNC(=O)c3ccc4ccccc4c3)CC2)c1	77.4
O=C(Cc1ccc2ccccc2c1)NCCN1CCC(n2c(=O)[nH]c3ccccc32)CC1	112
CCCS(=O)(=O)NCCN1CCC(n2c(=O)[nH]c3ccccc32)CC1	64.7
O=C(NCCN1CCC(n2c(=O)[nH]c3ccccc32)CC1)Nc1cccc(OC(F)(F)F)c1	111
O=C(c1ccc2ccccc2c1)N1CCC2(CC1)C(=O)NCN2c1ccccc1	75.8
C[C@H](CN1CCC2(CC1)CNCc1ccccc12)NC(=O)c1cnc2ccccc2c1	100
Cc1ccc(S(=O)(=O)NCCN2CCC(n3c(=O)[nH]c4ccccc43)CC2)cc1	77.3
O=C(NCCN1CC=C(n2nnc3cc(C(F)(F)F)ccc32)CC1)c1cnc2ccccc2c1	114
O=C(NCCN1CCC(n2c(=O)[nH]c3ccccc32)CC1)NCc1cccc(F)c1	101
C[C@@H](CN1CCC(n2c(=O)[nH]c3cc(I)ccc32)CC1)NC(=O)c1ccc(Cl)cc1	72.7
C[C@@H](CN1CCC(n2c(=O)[nH]c3ccccc32)CC1)NC(=O)c1ccc2ncccc2c1	82.2
